Source: PubChem BioAssay AID1159580 (chemical genetic matrix, 2015)
About 2,000 (36%) of roughly 5,500 compounds were called active. About 18% were inconclusive and are not listed. No stated cut-off is given here; in the data, active means normalized growth mostly below about 0.91 (no sharp cut-off); inconclusive means no clear call, values can overlap the other calls; inactive means mostly above about 0.92. This is one part of the list.

Assay: chemical genetic growth profiling, strain panel (AID 1159580);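 further: tested at 20 µM; growth read once vehicle control cultures reached saturation at 30 °C; 1 = growth at the plate median or of vehicle wells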
Details: growth OD
[1] = S. cerevisiae deletion strains, locus YAL013W, strain DEP1, stronger effect = lower value
[2] = S. cerevisiae deletion strains, locus YBR229C, strain ROT2, stronger effect = lower value
[3] = S. cerevisiae deletion strains, locus YCL061C, strain MRC1, stronger effect = lower value
[4] = S. cerevisiae deletion strains, locus YDL101C, strain DUN1, stronger effect = lower value
[5] = S. cerevisiae deletion strains, locus YDL134C, strain PPH21, stronger effect = lower value
[6] = S. cerevisiae deletion strains, locus YDR150W, strain NUM1, stronger effect = lower value
[7] = S. cerevisiae deletion strains, locus YEL061C, strain CIN8, stronger effect = lower value
[8] = S. cerevisiae deletion strains, locus YGR078C, strain PAC10, stronger effect = lower value
[9] = S. cerevisiae deletion strains, locus YHR030C, strain SLT2, stronger effect = lower value
[10] = S. cerevisiae deletion strains, locus YHR087W, strain rtc3, stronger effect = lower value
[11] = S. cerevisiae deletion strains, locus YJL187C, strain SWE1, stronger effect = lower value
[12] = S. cerevisiae deletion strains, locus YJR043C, strain POL32, stronger effect = lower value
[13] = S. cerevisiae deletion strains, locus YJR075W, strain HOC1, stronger effect = lower value
[14] = S. cerevisiae deletion strains, locus YKL190W, strain CNB1, stronger effect = lower value
[15] = S. cerevisiae deletion strains, locus YLR039C, strain RIC1, stronger effect = lower value
[16] = S. cerevisiae deletion strains, locus YLR058C, strain SHM2 (second series), stronger effect = lower value
[17] = S. cerevisiae deletion strains, locus YLR085C, strain ARP6, stronger effect = lower value
[18] = S. cerevisiae deletion strains, locus YLR262C, strain YPT6, stronger effect = lower value
[19] = S. cerevisiae deletion strains, locus YML094W, strain GIM5, stronger effect = lower value
[20] = S. cerevisiae deletion strains, locus YMR219W, strain ESC1, stronger effect = lower value
[21] = S. cerevisiae deletion strains, locus YMR263W, strain SAP30, stronger effect = lower value
[22] = S. cerevisiae deletion strains, locus YNL153C, strain GIM3, stronger effect = lower value
[23] = S. cerevisiae deletion strains, locus YNL298W, strain CLA4 (second series), stronger effect = lower value
[24] = S. cerevisiae deletion strains, locus YNL322C, strain KRE1, stronger effect = lower value
[25] = S. cerevisiae deletion strains, locus YNR030W, strain Alg12, stronger effect = lower value
[26] = S. cerevisiae deletion strains, locus YPL055C, strain LGE1, stronger effect = lower value
[27] = S. cerevisiae deletion strains, locus YPL241C, strain CIN2, stronger effect = lower value
[28] = S. cerevisiae deletion strains, locus YPR135W, strain CTF4, stronger effect = lower value

Measured: normalized growth

O=C(NNC(=S)NC1CC2C=CC1C2)c1cccnc1 (centres undefined)
active: [18] 0.809
inactive: [1] 0.985 | [2] 0.992 | [3] 0.971 | [4] 0.979 | [5] 0.992 | [6] 0.971 | [7] 0.977 | [8] 0.982 | [9] 0.908 | [10] 1.07 | [11] 0.989 | [12] 0.977 | [13] 0.986 | [14] 0.997 | [15] 0.812 | [16] 0.985 | [17] 0.938 | [19] 0.962 | [20] 0.993 | [21] 0.984 | S. cerevisiae deletion strains, locus YMR307W, strain GAS1, stronger effect = lower value 1.22 | [22] 0.993 | [23] 0.958 | [24] 0.993 | [25] 0.979 | [26] 0.979 | [27] 0.964 | [28] 0.92

O=C(NNC(=S)Nc1cccc(Cl)c1)c1cccnc1
inactive: [1] 1 | [2] 1 | [3] 0.976 | [4] 0.978 | [6] 0.969 | [7] 1.01 | [8] 0.97 | [9] 0.939 | [10] 0.992 | [11] 0.985 | [12] 0.999 | [13] 0.982 | [15] 1.03 | [16] 0.997 | [17] 0.885 | [18] 1.02 | [19] 0.965 | [20] 0.999 | [21] 0.949 | [22] 0.979 | [23] 0.98 | [24] 0.994 | [25] 0.956 | S. cerevisiae deletion strains, locus YOL006C, strain TOP1, stronger effect = lower value 0.803 | [26] 0.868 | [27] 0.972 | [28] 0.893

O=C(CSCc1c(Cl)cccc1Cl)NNC(=S)NC1CC2C=CC1C2 (centres undefined)
active: [5] 0.857 | [14] 0.762 | [15] 0.607 | [18] 0.59 | [19] 0.827 | S. cerevisiae deletion strains, locus YNL128W, strain TEP1, stronger effect = lower value 0.792 | [23] 0.658 | [25] 0.781 | [27] 0.696 | S. cerevisiae strains, strain wild type, stronger effect = lower value 0.746
inactive: [1] 0.99 | [2] 0.972 | [4] 0.94 | [6] 0.956 | [8] 0.97 | [9] 0.838 | [10] 1.06 | [11] 0.979 | [12] 0.971 | [13] 0.973 | [16] 1.01 | [17] 0.788 | [20] 1.01 | [21] 0.944 | [22] 0.955 | [24] 1.02 | [26] 0.867 | [28] 0.873
